Results on 27 compounds are retold here after PubChem BioAssay (NCATS).

Inconclusive results are not listed. A call without a number means that no potency is given here. Activity calls are given as the source filed them. The call rests on the fitted dose curve; in most records, active means well fitted cell-killing curve with a large enough effect; inconclusive means small, poorly fitted or top-dose-only effect, or effect the other way; inactive means no such curve, though single readings can be large or run the other way. Numbered stars: 1 amine (or outer) side, 2 acyl side, 3 side chain; on linkers, the order of the positions; unused ones are H or OH. Bridge positions count the residues as written; N and C are the ends. Square brackets hold non-standard residues; d marks the D form. Peptide text beside a SMILES is read from it. I, II: the chains in the order shown. Actinocin(9to1) = Cc1c2oc3c(C)ccc(C(=O)[*:1])c3nc-2c(C(=O)[*:2])c(N)c1=O; NMeV = CN[C@H](C(=O)O)C(C)C; Sar = CNCC(=O)O
Potency means the concentration at half of the fitted maximal effect.

The assay in a line: qHTS of pediatric cancer cell lines to identify multiple opportunities for drug repurposing: Confirmatory screen for NB1643 cells (AID 1347109). Further: nearly all actives have a fitted effect of over 45% in size. Particulars: NB1643 neuroblastoma cell viability; series mostly up to 45.9 µM. The text has this:
Drug repurposing or repositioning has been offered as a strategy for drug development in oncology programs. This approach has special potential for childhood cancers and other rare or orphan diseases, where the expected return on new drug development has been a disincentive to pharmaceuticals.
In this project we exploit the poly-pharmacology of drugs to discover new indications via phenotypic screening of a panel of 19 well-characterized cell lines derived from solid tumors seen in children and adolescents. The goal is to identify approved drugs with previously unrecognized anticancer properties that has the potential to reveal new mechanisms and biological processes involved in carcinogenesis or drug resistance. We employed a titration-based paradigm (quantitative high-throughput screening or qHTS), where all compounds were tested at multiple concentrations for their effect on cell viability. Concentration-response curves (CRCs) were derived directly from the primary screen, and both potency and efficacy values were used to identify compounds with robust bioactivity profiles. We screened the NIH Chemical Genomics Center (NCGC) Pharmaceutical Collection (NPC) and Mechanism Interrogation Plate (MIPE) small molecule collections of approved and investigational compounds against these cell lines; and measured metabolically active cells after 48 hours of compound treatment as a proxy for cell viability.
Assay Submitter: Nathalia J. Martinez, National Center for Advancing Translational Sciences, National Institutes of Health, Rockville, MD, USA; email: natalia.martinez@nih.gov
[1] Shen, M et al. Quantitative high-throughput phenotypic screening of pediatric cancer cell lines identifies multiple opportunities for drug repurposing. Oncotarget 2017 Dec 19;9(4):4758-4772. PMID 29435139.
The cells were obtained from University of North Carolina (UNC), Pediatric Preclinical Testing Program (PPT), and Coriell Institute (CI).
qHTS cell viability assay:
Cells were assayed in growth media at a density of 500-1,000 cells/well. Five microliters of cells were dispensed into 1,536-well, white, solid-bottom, TC-treated plates (Greiner Bio One) using a multidrop dispenser and incubated at 37 degrees C, 5% CO2, under a humidified atmosphere for 5 hours. Twenty-three nanoliters of compounds and controls (neutral control DMSO or positive control bortezomib at final concentration of 2.3 µM) were subsequently transferred by Kalypsys pintool. For primary screens, the MIPE collection was tested at 11-point dilutions (final concentrations range from 0.78 nM to 46 µM) and the NPC collection at 8-point dilutions (final concentrations range from 0.59 nM to 46 µM). Compounds tested in follow-up screens were assayed at 11-point dilutions. Cells were incubated for 48 hours, followed by addition of 3 µL of CellTiter-Glo (Promega). After a 15 min incubation at room temperature, samples were analyzed for luminescence intensity using a ViewLux High-throughput CCD imager equipped with clear filters.
(Quantitative high-throughput screening tests each substance at several concentrations.)
`CC(=O)OCC(=O)[C@@]12OC(C)(C)O[C@@H]1C[C@H]1[C@@H]3C[C@H](F)C4=CC(=O)C=C[C@]4(C)[C@@]3(F)[C@@H](O)C[C@@]12C`: the Potency result was “inactive”.

`C=C1C[C@H]2[C@@H]3C=C(C)C4=CC(=O)CC[C@]4(C)[C@H]3CC[C@]2(C)[C@@]1(OC(C)=O)C(C)=O`: the Potency result was “inactive”.

`CC(=O)OCC(=O)[C@@]1(O)[C@H](C)C[C@H]2[C@@H]3CCC4=CC(=O)C=C[C@]4(C)[C@@]3(F)[C@@H](O)C[C@@]21C`: the Potency was 20.8 µM (active).

For `C[C@H]1C[C@H]2[C@@H]3CCC4=CC(=O)C=C[C@]4(C)[C@@]3(Cl)[C@@H](O)C[C@]2(C)[C@@]1(O)C(=O)CO`, the Potency result is “inactive”.

In the case of `CCCCC(=O)O[C@]1(C(=O)CO)CC[C@H]2[C@@H]3CCC4=CC(=O)CC[C@]4(C)[C@H]3[C@@H](O)C[C@@]21C`, the Potency result is “inactive”.

In the case of `CCCC(=O)O[C@]1(C(=O)CO)CC[C@H]2[C@@H]3CCC4=CC(=O)CC[C@]4(C)[C@H]3[C@@H](O)C[C@@]21C`, the Potency entry was “inactive”.

As for `CCCCCCC[N+](CC)(CC)CCCCc1ccc(Cl)cc1`, the Potency was 14.7 µM (active).

As to `CC(=O)OCC(=O)[C@@]1(OC(C)=O)[C@@H](C)C[C@H]2[C@@H]3C[C@H](F)C4=CC(=O)C=C[C@]4(C)[C@@]3(F)[C@@H](O)C[C@@]21C`, the Potency entry was “inactive”.

For the compound `C[C@@H]1C[C@H]2[C@@H]3CCC4=CC(=O)C=C[C@]4(C)[C@@]3(F)[C@@H](O)C[C@]2(C)[C@H]1C(=O)CO`, the Potency entry is “inactive”.

`CC(=O)OCC(=O)[C@@]1(O)CC[C@H]2[C@@H]3CCC4=CC(=O)C=C[C@]4(C)[C@H]3[C@@H](O)C[C@@]21C`: the Potency result is “inactive”.

On to `C[n+]1c2cc(N)ccc2cc2ccc(N)cc21` (tested in a mixture with another compound), for which the Potency is 3.29 µM (active).

In the case of `CN(C)C(=S)SC(=S)N(C)C`, the Potency is 9.27 µM (active).

Consider `CCCCC(CC)CN=C(N)NC(N)=NCCCCCCN=C(N)NC(N)=NCC(CC)CCCC` (configuration not stated), for which the Potency was 5.22 µM (active).

As to `COc1cc(C=C2CCC/C(=C\c3ccc(O)c(OC)c3)C2=O)ccc1O`, the Potency was 18.5 µM (active).

As for `CC1(C)O[C@@H]2C[C@H]3[C@@H]4CCC5=CC(=O)CC[C@]5(C)[C@@]4(F)[C@@H](O)C[C@]3(C)[C@]2(C(=O)CCl)O1`, the Potency entry was “inactive”.

On to `C[C@]12CCC(=O)C=C1CC[C@H]1[C@@H]3CC[C@](O)(C(=O)CO)[C@@]3(C)C[C@H](O)[C@@]12F`, for which the Potency result is “inactive”.

As to `O=C(CCCN1CCC(O)(c2ccc(Br)cc2)CC1)c1ccc(F)cc1`, the Potency result was “inactive”.

For `CC(=O)OCC(=O)[C@@]12N=C(C)O[C@@H]1C[C@H]1[C@@H]3CCC4=CC(=O)C=C[C@]4(C)[C@H]3[C@@H](O)C[C@@]12C`, the Potency is 2.33 µM (active).

`C[C@]12C=CC(=O)C=C1[C@@H](F)C[C@@H]1[C@@H]2[C@@H](O)C[C@@]2(C)[C@H]1CC[C@]2(O)C(=O)CO`: the Potency entry is “inactive”.

With `CC(=O)Oc1ccc(C(c2ccc(OC(C)=O)cc2)c2ccccn2)cc1`, the Potency result was “inactive”.

As for `CCC(C(=O)OCCN(CC)CC)c1ccccc1` (configuration not stated), the Potency result is “inactive”.

As to `CC1(C)O[C@@H]2C[C@H]3[C@@H]4C[C@H](F)C5=CC(=O)CC[C@]5(C)[C@H]4[C@@H](O)C[C@]3(C)[C@]2(C(=O)CO)O1`, the Potency entry was “inactive”.

Consider `NC(CO)(CO)CO`, for which the Potency result is “inactive”.

As to `Cc1c2oc3c(C)ccc(C(=O)N[C@@H]4C(=O)N[C@H](C(C)C)C(=O)N5CCC[C@H]5C(=O)N(C)CC(=O)N(C)[C@@H](C(C)C)C(=O)O[C@@H]4C)c3nc-2c(C(=O)N[C@@H]2C(=O)N[C@H](C(C)C)C(=O)N3CCC[C@H]3C(=O)N(C)CC(=O)N(C)[C@@H](C(C)C)C(=O)O[C@@H]2C)c(N)c1=O` (I: T[dV]P[Sar][NMeV] / II: T[dV]P[Sar][NMeV]; ester I:1-I:C, II:1-II:C; linker I:N-II:N via Actinocin(9to1)), the Potency result is “inactive”.

As for `CC(C)(C(=O)c1cccnc1)c1cccnc1`, the Potency entry is “inactive”.

`Oc1ccc(O)cc1`: the Potency was 18.5 µM (active).

As for `NC(=O)CC[C@@H]1NC(=O)[C@H](Cc2ccccc2)NC(=O)[C@H](Cc2ccc(O)cc2)NC(=O)CCSSC[C@@H](C(=O)N2CCC[C@H]2C(=O)N[C@@H](CCCN=C(N)N)C(=O)NCC(N)=O)NC(=O)[C@H](CC(N)=O)NC1=O`, the Potency entry was “inactive”.
